Here are results for 8 compounds from PubChem BioAssay (NCI).

The panel holds about 79,000 compounds, 15% with a hit somewhere; the sample as a whole holds those more often. Values without a mark were called inactive. Active and inactive are the calls of the source. Rule as the data show it: active = growth inhibition above about 70%; inactive = the rest.

The nature of the assay: NCI Yeast Anticancer Drug Screen. Data for the rad50EPP+ strain (AID 151).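 Also: 0% = growth of vehicle-treated control cultures.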 The note with it: S. cerevisiae rad50 mutant strain, stronger effect = higher value. As for the experimental part: Growth inhibition of yeast strains with defined genetic alterations is measured as a screen for potential anti-cancer activity. Selected strains with alterations in DNA damage repair or cell cycle control were exposed to compounds and growth inhibition was measured relative to vehicle treated controls. The strain used in this assay is rad50EPP+

For the compound `CCOC(=O)C(C(=O)OCC)=P(c1ccccc1)(c1ccccc1)c1ccccc1`, the growth inhibition by setting is: (at 1.2 µM) -2%; (at 3.7 µM) -3%; (at 11.0 µM) -2%; (at 33.0 µM) -1%; (at 100.0 µM) 3%.
As for `CCCCCCCCCCCC1N=C(N)NC(CCCO)=C1C(=O)OC` (stereo not given), the growth inhibition reads like this: (at 1.2 µM) 32%; (at 3.7 µM) 81% (active); (at 11.0 µM) 99% (active); (at 33.0 µM) 99% (active); (at 100.0 µM) 98% (active).
On to `O=[N+]([O-])c1cc(Cl)cnc1Br`, for which the growth inhibition reads like this: (at 1.2 µM) 35%; (at 3.7 µM) 71% (active); (at 11.0 µM) 88% (active); (at 33.0 µM) 96% (active); (at 100.0 µM) 98% (active).
As for `CN1C(=O)c2ccc3ccccc3c2C1=O`, the growth inhibition is 8% (at 1.2 µM); 12% (at 3.7 µM); 42% (at 11.0 µM); 58% (at 33.0 µM); 52% (at 100.0 µM).
`CC(=O)OC1CC2C(C)(C)C(=O)C=C[C@]2(C)C2CCC3(C)C(=CCC3[C@H](CO)C[C@H](O)C(=O)C(C)(C)O)[C@]12C` (stereo not given in full): the growth inhibition reads like this: (at 1.2 µM) -34%; (at 3.7 µM) -35%; (at 11.0 µM) -39%; (at 33.0 µM) -39%; (at 100.0 µM) -31%.
Consider `O=C(Oc1ccc2c(c1)CN(Cc1ccccc1)CO2)c1ccccc1`, for which the growth inhibition is -4% (at 1.2 µM); -3% (at 3.7 µM); 4% (at 11.0 µM); 6% (at 33.0 µM); 22% (at 100.0 µM).
The matching figures for `S=c1sc2c(s1)SCCS2`: 2%, 3%, 6%, 14% and 9%.
In the same order, the values of `CCOc1c(N=Nc2ccccc2OC)c(C)nn1C(=S)S` are 2%, 14%, 26%, 54% and 79% (active).
